Screening data (PubChem)
Rows were chosen to be rich in hits. Some 18% of all compounds tested hit in one or more screens of this group.
IL-1B inflam inh: qHTS for Inhibitors of Inflammasome Signaling: IL-1-beta AlphaLISA Primary Screen | THP-1 LPS/ATP IL-1B secretion, AlphaLISA, 16 h; hits give low values | activity change, % at 57.5 µM | 360,000 compounds, 4.7% hits | AID 743279, 2014; in the data active = activity change below about -50%; inconclusive = mostly about -30% to -49%; also: % is scaled to controls: 0 for no effect and ±100 for the full control effect
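THP-1 cells pretreated 1 hr with compounds (up to 57.5 uM final), then stimulated with LPS (250 ng/mL final) plus ATP (1.25 mM final); secreted IL-1B measured by AlphaLISA after 16 hr, decreased signal indicating inhibition.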
TDP1 block: qHTS Assay for Inhibitors of Tyrosyl-DNA Phosphodiesterase (TDP1); recombinant TDP1, AlphaScreen DNA substrate cleavage; 350,000 compounds, 0.28% hits; Tyrosyl-DNA phosphodiesterase 1 (Homo sapiens), Q9NUW8; Potency, µM (top dose mostly 130 µM), without a hit: top-dose activity change, negative = inhibition, actives largely listed as inhibitors; also: potency is read from the fitted curve at half-maximal effect; % is scaled to controls: 0 for no effect and ±100 for the full control effect; nearly all actives have a fitted effect of over 40% in size
Target sequence (Q9NUW8 whole entry, looked up): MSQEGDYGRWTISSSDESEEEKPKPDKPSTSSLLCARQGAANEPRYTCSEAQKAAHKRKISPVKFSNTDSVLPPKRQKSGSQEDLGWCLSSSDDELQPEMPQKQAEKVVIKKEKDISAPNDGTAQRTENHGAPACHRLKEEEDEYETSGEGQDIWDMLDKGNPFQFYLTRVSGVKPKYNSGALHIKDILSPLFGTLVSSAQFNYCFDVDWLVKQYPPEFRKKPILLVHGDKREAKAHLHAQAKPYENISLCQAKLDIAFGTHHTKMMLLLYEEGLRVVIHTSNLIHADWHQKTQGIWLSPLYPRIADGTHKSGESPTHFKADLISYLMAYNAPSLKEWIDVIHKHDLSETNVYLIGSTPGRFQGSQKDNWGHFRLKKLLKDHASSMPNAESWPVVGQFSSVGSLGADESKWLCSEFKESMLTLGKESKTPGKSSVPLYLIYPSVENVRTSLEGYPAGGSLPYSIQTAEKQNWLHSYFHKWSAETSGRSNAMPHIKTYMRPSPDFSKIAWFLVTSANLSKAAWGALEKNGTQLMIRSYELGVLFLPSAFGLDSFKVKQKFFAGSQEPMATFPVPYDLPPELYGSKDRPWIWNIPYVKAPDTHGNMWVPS
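Compounds were preincubated with Tdp1 (1 nM final) for 15 min at room temperature before substrate (15 nM final) started a 5 min reaction; beads (10 ug/ml final) were then added for 10 min before AlphaScreen detection.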
TGFb inhibitor: qHTS for Inhibitors of TGF-b | 410,000 compounds, 1.2% hits | Potency, µM (highest dose often 46.1 µM), inactives show top-dose activity, negative = inhibition, hits mostly inhibitors | HepG2 CAGA-GFP TGF-b/SMAD3 reporter, GFP fluorescence, 18 h; TGF-beta stimulated, 500 pg/mL final; also: potency is read from the fitted curve at half-maximal effect; % is scaled to controls: 0 for no effect and ±100 for the full control effect; nearly all actives have a fitted effect of over 65% in size
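Using HEPG2 CAGA-GFP reporter cells at 1000 cells/well, we pinned test compounds, stimulated with recombinant TGF-beta (500 pg/mL final) and measured total well GFP after 18 h.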
TDP1 cell CPT: qHTS for Inhibitors of human tyrosyl-DNA phosphodiesterase 1 (TDP1): qHTS in cells in presence of CPT. chicken DT40 Tdp1-/-;hTDP1 cells + 20 nM CPT, ATP luminescence, 48 h. Potency, µM (top dose mostly 46.2 µM), inactives show at the top dose activity change, negative = growth inhibition, most hits filed as inhibitors. 420,000 compounds, 12% hits. AID 686979, 2013; also: potency is read from the fitted curve at half-maximal effect; % is scaled to controls: 0 for no effect and ±100 for the full control effect; nearly all actives have a fitted effect of over 55% in size
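Cell growth measured by CellTiter-Glo luminescence after a minimum 48 h, 37 C compound exposure with 20 nM CPT in Tdp1-knockout DT40 cells stably expressing hTDP1, seeded 400/well; qHTS titration format.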
HepG2 viability: qHTS for Inhibitors of TGF-b: Cytotox Counterscreen | HepG2 CAGA-GFP viability, ATP luminescence, 18 h | 410,000 compounds, 0.76% hits | Potency, µM (highest dose often 46.1 µM), for inactives: top-dose activity change, negative = cytotoxicity, most hits filed as cytotoxic; also: potency is read from the fitted curve at half-maximal effect
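CellTiter-Glo luminescence gave cytotoxicity after 18 hours at 37 degrees C. The cells were HepG2 CAGA-GFP in 1% FBS DMEM, stimulated with 500 pg/mL TGF-beta after compound addition. %Activity was normalised to no-cell wells (complete cell-killing) and DMSO (no toxicity), and curves were fitted and classified.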
DT40 TDP1 no CPT: qHTS for Inhibitors of human tyrosyl-DNA phosphodiesterase 1 (TDP1): qHTS in cells in absence of CPT. DT40 Tdp1-/- hTDP1 cells, no CPT, ATP luminescence, 48 h. Potency, µM (top dose mostly 46.2 µM), for the others: at the highest dose activity change, negative = growth inhibition, hits mostly inhibitors. 420,000 compounds, 15% hits; also: potency is read from the fitted curve at half-maximal effect; % is scaled to controls: 0 for no effect and ±100 for the full control effect; nearly all actives have a fitted effect of over 55% in size
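Compound effects on proliferation are scored in DT40 Tdp1-/-;hTDP1 cells in the absence of CPT. ATP levels (CellTiter-Glo luminescence) are recorded after a ≥48 hr, 37 °C incubation.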
The depositor's hits bear a star; i = inactive; u = inconclusive; x = no result given; [ ] = another dose, or the depositor's remark. Unless noted, calls follow the shape of the dose curve; as a rule, active = well fitted curve in the direction sought with a large enough effect; inconclusive = small, poorly fitted or top-dose-only effect, or another doubt; inactive = no such curve, though single readings can be large; an effect the other way counts as inactive or inconclusive.

SMILES	IL-1B inflam inh	TDP1 block	TGFb inhibitor	TDP1 cell CPT	HepG2 viability	DT40 TDP1 no CPT
CC(C)(C)OC(=O)N(CCc1ccccc1)Cc1cccc(OCc2cccc(NC(=O)c3ccccc3)c2)c1	u	x	7%	23µM*	-19%	18µM*
CN(C)Cc1c(O)ccc2ccccc12	0	9%	-15%	u	-1%	u
O=C(c1ccc(COc2c(F)c(F)cc(F)c2F)o1)N1CCN(c2ccc(Cl)cc2)CC1	-5	9%	u	13µM*	-32%	16µM*
CCN(C(=O)CN1C(=O)S/C(=C\c2ccc(Cl)cc2)C1=O)C1CCS(=O)(=O)C1 (stereo unspecified)	-13	2%	0%	-30%	-7%	-9%
CN1C(=C2C(=O)OC(C)(C)OC2=O)Sc2ccccc21	-1	4%	-10%	u	-2%	18µM*
OCC[C@H]1C[C@@H](O)[C@H](O)[C@]2(OCCc3ccccc32)O1	33	x	19%	7%	5%	14%
CCn1c(/C=C/c2cc[n+](C)cc2)nc2ccccc21	-13	x	3%	-16%	-3%	-4%
NC(N)=N/N=C/c1ccc(OCc2ccccc2Cl)cc1	-103*	7%	u	15µM*	-96%	13µM*
CCN(CC)c1ccc(/C=N/NC(=O)c2ccc(Br)o2)cc1	u	5%	-26%	u	-49%	u
CCOc1ccc(NC(=O)c2cc3sc(Cl)cc3n2CC)cc1	x	6%	-26%	-29%	-9%	u
COc1cc(S(=O)(=O)N(Cc2cccnc2)Cc2cccc(OC)c2OC)ccc1-n1cnnn1	-12	2%	-8%	16µM*	-10%	u
CN(C)S(=O)(=O)c1cccc(NC(=O)COc2ccc(S(=O)(=O)N3CCOCC3)cc2Cl)c1	12	1%	20%	-22%	-28%	u
COc1ccc(NS(=O)(=O)c2cc([N+](=O)[O-])ccc2N/N=C\c2c(C)[nH]c3ccccc23)cc1	-1	1%	-4%	16µM*	-2%	u
CN(C)C=Nc1ccc([N+](=O)[O-])c2ccccc12	u	x	1%	5%	-20%	u
CC(C)(C)c1ccc(SC2=C[C@@]3(O)CC[C@@H](O)[C@@](Sc4ccc(C(C)(C)C)cc4)(C2=O)[C@H]3O)cc1	-90*	x	x	4.6µM*	x	3.3µM*
CCOc1ccc2cc(C#N)c(SCC(=O)OCc3ccccc3)nc2c1	x	0%	-1%	u	-22%	u
CC(C)CN(C(=O)COC(=O)CCc1nc2ccccc2s1)c1c(N)n(Cc2ccccc2)c(=O)[nH]c1=O	-7	-14%[0.505 µM]	-10%	16µM*	-4%	u
CC(=O)c1c(C(C)=O)c(C)n(C(c2ccccc2)c2ccccc2)c1C	-5	7%	28%	u	-1%	21µM*
CCNC(=S)Nc1ccc(Cc2nc3ccccc3[nH]2)cc1	38	x	37%	4%	1%	2%
Cc1ccc(C(c2nnnn2CC2CCCO2)N2CCN(c3cccc(C)c3C)CC2)cc1 (stereo unspecified)	-26	2%	-52%	u	32%	23µM*
CC(=O)Nc1ccc(S(=O)(=O)N2CCN(c3nc4ccccc4n3CC(C)C)CC2)cc1	-17	x	-27%	-15%	-26%	u
Cc1ccc(NS(=O)(=O)c2ccccc2[N+](=O)[O-])cc1C	21	0%	-1%	u	3%	6%
CC(=O)OC[C@@H]1O[C@H](C/C=N\O[C@@H](C)c2cn([C@H]3COC[C@H]3O)nn2)C=C[C@@H]1OC(C)=O	x	3%[21 µM]	x	x	x	x
O=C(NCc1ccccc1)C1CC(=O)N(c2ccc(OCC(=O)N3CCOCC3)cc2)C1 (stereo unspecified)	2	x	7%	3%	-4%	0%
Cc1cnc(-c2nc3ccccc3n2C(C)C(=O)Nc2c(C)cccc2C)cn1 (stereo unspecified)	6	x	x	u	x	u
SMILES	IL-1B inflam inh	TDP1 block	TGFb inhibitor	TDP1 cell CPT	HepG2 viability	DT40 TDP1 no CPT
O=C(O)c1ccccc1Nc1ccccc1C(=O)O	-8	8%	8%	-7%	-5%	-8%
COc1cc2c(cc1NC(=O)CN1CCN(S(=O)(=O)c3ccccc3F)CC1)oc1ccccc12	37	-2%	15%	15µM*	-10%	21µM*
CSc1ncccc1C(=O)N1CCCC(C(=O)c2ccc3ccccc3c2)C1 (stereo unspecified)	-56*	1%	10%	u	2%	21µM*
CCN(c1ccccc1)S(=O)(=O)c1cccc(C(=O)NCC(c2ccc(F)cc2)N2CCOCC2)c1 (stereo unspecified)	-25	x	-13%	23µM*	-9%	10µM*
Cc1ccc(Cn2c(=O)n(CCCCC(=O)NCc3ccc4c(c3)OCO4)c(=O)c3ccccc32)cc1	x	5%	-4%	1%	-1%	u
CCCCNC(=O)C1CCN(c2nc3ccccc3nc2C(F)(F)F)CC1	x	-3%	-14%	16µM*	-4%	u
CCCc1nc2ccc(NC(=O)c3cccs3)cc2c(=O)n1Cc1ccccc1Cl	-14	0%	-3%	u	-10%	16µM*
CCC(C)Sc1ccc([C@H]2N[C@@](CC(C)C)(C(=O)OC)[C@H]3C(=O)N(CC)C(=O)[C@@H]23)cc1 (stereo partly specified)	0	-4%	16%	u	2%	u
CCCN1C(=O)c2cc(C(=O)Nc3ccc(OC)c(OC)c3)ccc2C1Nc1ccc(OC)c(OC)c1 (stereo unspecified)	23	6%	1%	-27%	-21%	u
Cc1ccc(S(=O)(=O)N/N=C\c2ccc3c(c2)OCO3)c(C)c1	4	7%	-7%	u	0%	-9%
O=C(O)c1ccc(OCCCCCCOC2CCCCO2)cc1 (stereo unspecified)	27	x	2%	u	-12%	18µM*
CCOC(=O)c1oc2cc(O)c(CC)cc2c(=O)c1-c1ccc2c(c1)OCCO2	-14	1%	-4%	-12%	-29%	-23%
COc1ccc(CCN2C(=O)CSCC2(C)C(=O)Nc2ccc3c(c2)OCCO3)cc1OC (stereo unspecified)	-8	x	x	u	x	u
CN(C(=O)c1ccc(NC(=O)Cc2cccc(NC(=O)C3CCN(C(=O)C4CC4)CC3)c2)cc1)C1CC1	-9	x	3%	-25%	-27%	-15%
Fc1ccc(CNC(=S)Nc2ccc(Cl)cc2Cl)cc1	-100*	-1%	-28%	u	-12%	u
O=C(Cc1ccc(OCC2CCCCC2)cc1)NO	x	x	-6%	10µM*	-35%	11µM*
Cc1cc(-c2ccccc2)nc2cc(C(=O)Nc3ccc(Cl)c(Cl)c3)nn12	x	-4%[12.3 µM]	-17%	u	-4%	u
